# In PubChem BioAssay AID624351 (Southern Research Specialized Biocontainment Screening …, 2012):
# The campaign covered roughly 2,400 compounds. About 1,400 (58%) were called active. So high a share suggests a set chosen from earlier hits. The list shows a part of the results. Values without a mark were called inactive.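 How the source made its calls: active means inhibition of 30% or more at any tested dose; inconclusive means primary hits over the limit that were never retested; inactive means the rest.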
# Test: coupled detection enzyme interference, dose response, artefact control for MgcRacGAP inhibitor project, biochemical, coupled enzyme counter-screen (AID 624351);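 further: signal is the ADP detection kit reading of free GDP without any GAP enzyme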;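 on inhibition: 0% = median positive control wells and 100% = median negative control wells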
# Settings: ADP Hunter coupled enzyme counter-screen, fluorescence, no MgcRacGAP; series mostly up to 80 µM; inhibition: at the top concentration
SMILES,inhibition,IC50
CCOC(=O)CCNC(C)C1COc2ccccc2O1 (stereo unspecified),12.8%,–
O=C1CC(SC(=S)C2CCCC2=O)C(=O)N1 (stereo unspecified),-4.72%,–
CC(=O)c1c(Nc2ccc3c(c2)OCCO3)oc(C)cc1=O,–,77.3 µM (active)
COc1ccc(/C=N/Nc2nc3ccccc3[nH]2)cc1OC,–,73.8 µM (active)
CCOc1cc(-c2cc(-c3ccc(N)cc3)nc(N)c2C#N)ccc1O,0.56%,–
CCN(CC)CCC(=O)N1C/C(=C/c2ccccc2)C(=O)/C(=C\c2ccccc2)C1,-0.82%,–
COc1ccc(-c2nc(-c3ccc(O)cc3O)cs2)cc1OC,–,55.4 µM (active)
COc1ccc(C(=O)/C=C/c2ccc(O)cc2)cc1,–,42.2 µM (active)
CC1(C)CC(=O)C(C=Nc2ccc(N)cc2)=C(O)C1,–,82.4 µM (active)
Cc1ccc(CN2CCN(Cc3ccco3)CC2)cc1,24.4%,–
CC(C)c1ccc(CNc2ccc(N3CCOCC3)cc2)cc1,–,7.52 µM (active)
CCn1c(=S)[nH]c2c(=O)n(C)c(=O)n(C)c21,–,18.9 µM (active)
O=C1C=CC(=O)N1c1ccc(Nc2ccccc2)cc1,–,34 µM (active)
Cc1ccc(S(=O)(=O)c2cc(Nc3ccccc3)ccc2O)cc1,–,68 µM (active)
O=[N+]([O-])c1cccc(/C=N/n2c(-c3cccnc3)n[nH]c2=S)c1,–,24.9 µM (active)
COc1cc(/C=N/n2nnnc2N)ccc1O,–,18.4 µM (active)
Cc1cc(C)c(OCCCCNCc2ccccc2)c(Cl)c1,19.3%,–
CC(=O)NN1C(=O)/C(=C\c2ccc(Br)o2)SC1=S,6.09%,–
O=C(c1ccccc1)c1coc2ccc(O)c(Cl)c12,–,77.5 µM (active)
CCOc1cccc2cc(C(=O)Oc3ccc(OC)cc3)c(=O)oc12,20.3%,–
COc1ccc(N2CCN(C(=O)c3ccc(Br)o3)CC2)cc1,25.5%,–
COc1ccc(NCc2cc3ccccc3[nH]c2=O)cc1,–,77.4 µM (active)
Nc1ccc2nc(-c3ccc(Cl)cc3)[nH]c2c1,–,67.3 µM (active)

SMILES,inhibition,IC50
Oc1ccc(/C=N/Nc2ncnc3nc[nH]c23)cc1,–,13.2 µM (active)
O=C(O)c1ccc2c(c1)[C@@H]1C=CC[C@@H]1[C@H](c1ccccn1)N2,0.72%,–
C=C1c2cccc(O)c2C(=O)C2C(=O)[C@]3(O)C(=O)C(C(N)=O)C(=O)[C@@H](N(C)C)[C@@H]3[C@@H](O)[C@H]12 (stereo partly specified),-8.67%,–
COc1ccc2c3c(cccc13)N(C)N=C2C,1.94% [at 40 µM],–
COc1cc(/C=N/NC(=O)C(=O)Nc2ccccn2)ccc1O,–,27.8 µM (active)
CSCCOC(=O)C1=C(C)Nc2ccc(C)cc2S1,–,35.6 µM (active)
COc1cc(C(C[N+](=O)[O-])c2c(N)n(C)c(=O)n(C)c2=O)ccc1O (stereo unspecified),28.1%,–
CC(=O)Nc1ccc(S(=O)(=O)Nc2ccc(Nc3ccccc3)cc2)cc1,–,80.7 µM (active)
O=C(CN1CCN(Cc2ccccc2)CC1)NC(c1ccccc1)c1ccccc1,15.2%,–
Nc1ccc2ccc(O)cc2c1,–,31.5 µM (active)
CN(C)C(=S)N=c1ssc(=S)n1Cc1ccco1,6.25%,–
Cc1cc(NC(=O)c2sc3ccccc3c2O)no1,–,74.8 µM (active)
C=CCn1c(=O)/c(=C/c2ccc(O)cc2)s/c1=C(/C#N)c1nnc2n1CCCCC2,–,58.7 µM (active)
Cc1cc(C(=O)NNC(=O)/C=C/c2ccco2)c(C)o1,-9.14%,–
O=C(c1c(Cl)cccc1Cl)N1CCN(c2cccc3[nH]ccc23)CC1,–,50.9 µM (active)
Clc1ccccc1CNCc1ccc2c(c1)OCO2,19.8%,–
O=C(CCc1ccc(O)c(O)c1)N/N=C/c1ccc2c(c1)OCO2,9.28%,–
CC(=O)N1CCN(c2ccc(NCc3ccco3)cc2)CC1,–,13.1 µM (active)
N#CC1=C(S)N(c2ccccc2)C2(CCCCC2)NC1=O,-2.39%,–
C/C=C/c1ccc(OCCCCN2CCN(CC)CC2)c(OC)c1,15.9%,–
Cc1cc(C)n(CCC(=O)N/N=C/c2ccc(O)cc2)n1,–,74.1 µM (active)
OCCN(C=NC1=NN(c2cccc(C(F)(F)F)c2)CC1)CCO,–,42.2 µM (active)
CN(C1CCCCC1)S(=O)(=O)c1cccc2nsnc12,4.2%,–

SMILES,inhibition,IC50
c1ccc(CNc2ccc(N3CCOCC3)cc2)cc1,–,5.39 µM (active)
O=C(NCc1ccco1)c1sc(=S)n2c1[nH]c(=O)c1ccccc12,29.9%,–
O=C(Nc1ccc(O)cc1)C1CC=CCC1 (stereo unspecified),–,64.6 µM (active)
c1nc(SSc2ncnc3nc[nH]c23)c2[nH]cnc2n1,-4.3%,–
O=C(CNc1ccc(Oc2ccccc2)cc1)N1CCOCC1,17.7%,–
CCN1/C(=C/c2ccc3cc(C)ccc3[n+]2CC)Sc2cc(C)ccc21,0.65%,–
CC(C)NCC#CCOc1ccc(Cl)cc1,15.6%,–
CCN(CC)c1ccc(/C=N/Nc2nc(C)cc(C)n2)c(O)c1,–,65.2 µM (active)
Cn1ccc(=Nc2ccc(NC(=O)c3ccc(N=c4ccn(C)c5ccc([N+](=O)[O-])cc45)cc3)cc2)cc1,6.89%,–
O=C(Nc1ccc(O)cc1)c1cc2ccccc2c(=O)s1,–,30.1 µM (active)
COc1ccccc1C(=O)N1CCN(Cc2cccnc2)CC1,4.78%,–
CCN1CCN(CCOc2cccc(Cl)c2Cl)CC1,20.8%,–
O=C(CSc1nnnn1C1CC1)N1CCN(c2ccc(O)cc2)CC1,–,31.5 µM (active)
Cc1ccsc1/C=N/Nc1cccc(C(=O)O)c1,–,72.9 µM (active)
Oc1ccc(/C=N/Nc2cc(N3CCOCC3)nc(N3CCOCC3)n2)cc1O,–,75.5 µM (active)
CCOCCCNC(=O)CN1CCN(c2ccc(F)cc2)CC1,3.62%,–
C#CCOCCOCCOCCNc1nc(N2CCN(C(=O)[C@H](CCCCN)n3cc(CN)nn3)CC2)nc(N2CCN(C(=O)[C@H](CCCCN)n3cc(CN)nn3)CC2)n1,3.07%,–
O=[N+]([O-])c1ccccc1OCCNCc1ccccc1,-0.42%,–
COCCNCCOCCOc1ccc(Cl)c(C)c1,15%,–
CC(C)(C)N(NS(=O)(=O)c1ccc(F)cc1)c1ccccc1,9.28%,–
O=C(N/N=C/c1ccc(O)cc1)NC12CC3CC(CC(C3)C1)C2,–,53 µM (active)
O=C(Sc1n[nH]c(=O)[nH]c1=O)c1ccccc1,-1.01%,–
COc1cc(/C=N\NC(=O)c2ccc(Cn3nc([N+](=O)[O-])c(Cl)c3C)o2)ccc1O,–,33.9 µM (active)

SMILES,inhibition,IC50
Cc1[nH]n(-c2ccccc2)c(=O)c1/C=N/N(C)c1ccccc1,–,15 µM (active)
COc1cc(/C=C/C(=O)OC(C)C(=O)Nc2c(C)n(C)n(-c3ccccc3)c2=O)ccc1O (stereo unspecified),–,45.4 µM (active)
COc1ccc(O/C(=N\S(=O)(=O)c2ccccc2)c2ccccc2)cc1,–,46.1 µM (active)
CCC(=O)Nc1ccc(Nc2ccccc2)cc1,–,55.9 µM (active)
COc1cc(/C=C2\SC(=Nc3c(C)n(C)n(-c4ccccc4)c3=O)NC2=O)ccc1O,–,44.4 µM (active)
C#CCOCCOCCOCCNc1nc(N2CCN(C(=O)[C@H](CCCCN)n3cc(CN)nn3)CC2)nc(N2CCN(C(=O)[C@H](CCC(=O)O)n3cc([C@@H](N)CCCCN)nn3)CC2)n1,0.72%,–
CCN(CC)c1ccc(Nc2nc(Cl)ncc2Br)cc1,–,49.4 µM (active)
COc1cccc(-c2cc(C(=O)N3CCN(c4ccc(F)cc4)CC3)no2)c1,2.83%,–
CCC(c1nnnn1Cc1ccccc1)N1CCN(c2ccc(OC)cc2)CC1 (stereo unspecified),21.9%,–
COCCCNCCCCOc1c(Cl)cc(C)cc1Br,18.9%,–
COc1cccc(C(=O)N2CCN(C3CCN(Cc4ccccc4)CC3)CC2)c1OC,19.7%,–
O=c1c2ccccc2sn1-c1ccc(F)cc1,15.6%,–
Cc1ccccc1OCCn1c(=S)[nH]c2c(N)ncnc21,–,68.2 µM (active)
CCOC(=O)C1Nc2ccc(C(=O)O)cc2C2C=CCC12 (stereo unspecified),-7.98%,–
CCOC(=O)C1=C(C)Nc2ccc(C)cc2S1,–,79 µM (active)
CCCN(CCO)CCCc1ccccc1,16.2%,–
CN(C)c1ccc(NS(=O)(=O)c2cc(Cl)ccc2Cl)cc1,–,50 µM (active)
Nc1ccccc1SSc1ccccc1N,-6.81%,–
COC(C(=O)N/N=C(\C)CC(=O)Nc1ccc(N(C)C)cc1)c1ccccc1 (stereo unspecified),–,47.7 µM (active)
COc1ccc(/C=C2\C(=O)NC(=O)c3ccccc32)cc1OC,-4.57%,–
O=C(/C(=C/c1cccnc1)n1ccnc1)c1ccc(Cl)cc1Cl,3.8%,–
S=C(NCc1ccco1)NCc1ccco1,1.64%,–
O=C(CNCc1cccs1)Nc1ccc(N2CCCCCC2)cc1,19.7%,–

SMILES,inhibition,IC50
O=C1C(=Cc2ccco2)CCC1=Cc1ccco1,-16.6% [at 10 µM],–
O=C1c2ccccc2C(=O)C1c1ccc(O)cc1,–,81.3 µM (active)
COc1ccc(OCC(O)CN2CCCC2)cc1 (stereo unspecified),9.45%,–
Nc1ccc2c(c1)[nH]c(=O)c1cc(N)ccc12,–,16.6 µM (active)
O=C(O)CN1C(=O)/C(=C/c2ccc(SCc3ccccc3)o2)SC1=S,-9.9%,–
CCOC(=O)/C(C#N)=C1/C(=O)N(Cc2ccccc2)c2ccccc21,4.83%,–
COc1ccc2[nH]c3c(=O)n(Cc4ccc(C(=O)N5CCC(C(N)=O)CC5)cc4)c(=S)[nH]c3c2c1,–,37.6 µM (active)
CC(CCN1CCN(CCO)CC1)c1ccccc1 (stereo unspecified),3.17%,–
Oc1ccc(NC(=S)N=Nc2c(O)[nH]c3ccccc23)cc1,–,27.5 µM (active)
O=C(O)c1cc(N2N=C(C(F)(F)F)/C(=C/C=C/c3ccco3)C2=O)ccc1Cl,12.8%,–
COc1ccccc1CN1CCN(Cc2cc(OC)c(OC)cc2OC)CC1,22.1%,–
Clc1ccc(OCCOCCNCc2ccccc2)cc1Cl,8.13%,–
COc1ccc(NC2CCCN(C(=O)c3cccc(N4CCNC4=O)c3)C2)cc1 (stereo unspecified),–,81.2 µM (active)
CC1CC(=O)N(c2ccc(NCCc3ccc(O)cc3)c([N+](=O)[O-])c2)C1=O (stereo unspecified),–,65.3 µM (active)
CN(C)CCNC(C(=O)Nc1cccc(C(F)(F)F)c1)c1ccccc1 (stereo unspecified),27.1%,–
Cc1ccc2c(c1)[nH]c1c(N3CCN(Cc4ccccc4)CC3)ncnc12,–,45.1 µM (active)
COc1cc(N=Nc2c(C)n(C)n(-c3ccccc3)c2=O)ccc1N,–,47.2 µM (active)
Cc1cc(SCC(=O)c2ccc(O)c(O)c2)nc2ccccc12,–,58.9 µM (active)
Cc1ccc(S(=O)(=O)N2CCN(C(=O)CN3CCN(c4ccc(O)cc4)CC3)CC2)cc1,–,34.6 µM (active)
